# High-throughput results from PubChem.
# IL-1B inflam inh: qHTS for Inhibitors of Inflammasome Signaling: IL-1-beta AlphaLISA Primary Screen; activity change, % at 57.5 µM; 360,000 compounds, 4.7% hits; AID 743279, 2014; THP-1 LPS/ATP IL-1B secretion, AlphaLISA, 16 h; hits give low values; in the data active = activity change below about -50%; inconclusive = mostly about -30% to -49%
#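 Secreted IL-1B measured by AlphaLISA bead assay after 16 h compound exposure of THP-1 cells; compounds (final up to 57.5 uM) added 1 h before LPS (250 ng/mL) and ATP (1.25 mM) stimulation; lower signal means less secretion.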
# HT1080-NT tox: qHTS for induction of synthetic lethality in tumor cells producing 2HG: qHTS for the HT-1080-NT fibrosarcoma cell line; HT-1080-NT fibrosarcoma viability, CellTiter-Glo ATP luminescence, 48 h; Potency, µM (highest dose often 46.1 µM), without a hit: at the highest dose activity, negative = less viability, hits mostly cytotoxic; 360,000 compounds, 1.6% hits; AID 686970, 2013;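 also: NT is the 2HG producing partner of a matched IDH1 knockdown line; potency is read from the fitted curve at half-maximal effect; 0% = DMSO-treated cells and -100% = media-only wells without cells; nearly all actives have a fitted effect of over 55% in size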
#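 Compounds were tested in concentration-response format on HT-1080-NT cells for 48 hours at 37 degrees C. Cell viability came from CellTiter-Glo luminescence; curves were classified by r2, response magnitude and activity.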
# HT1080 IDH1KD tx: qHTS for induction of synthetic lethality in tumor cells producing 2HG: qHTS for the HT-1080-IDH1KD cell line | Potency, µM (top dose mostly 46.1 µM), for the others: at the top dose activity, negative = toxicity, usual class: cytotoxic | AID 686971, 2013 | 360,000 compounds, 2% hits | HT-1080 IDH1 knockdown viability, ATP luminescence, 48 h;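 also: potency is read from the fitted curve at half-maximal effect; 0% = DMSO wells and -100% = cell-free medium wells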
#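 CellTiter-Glo luminescence after 48 h compound exposure at 37 degrees C of IDH1-knockdown HT-1080 cells in 5% FBS RPMI. %Activity scaled between DMSO wells and cell-free media wells, with curves fitted and assigned curve classes.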
# TDP1 cell noCPT: qHTS for Inhibitors of human tyrosyl-DNA phosphodiesterase 1 (TDP1): qHTS in cells in absence of CPT; DT40 Tdp1-/- hTDP1 cells, no CPT, ATP luminescence, 48 h; Potency, µM (highest dose often 46.2 µM), for the others: at the highest dose activity change, negative = growth inhibition, most hits filed as inhibitors; 420,000 compounds, 15% hits; AID 686978, 2013; also: potency is read from the fitted curve at half-maximal effect; nearly all actives have a fitted effect of over 55% in size
#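 Luminescent ATP content (CellTiter-Glo) served as the growth readout. Knockout chicken DT40 cells expressing human TDP1 were exposed to compounds without camptothecin for a minimum 48 hr at 37 °C.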
# DT40 TDP1 CPT: qHTS for Inhibitors of human tyrosyl-DNA phosphodiesterase 1 (TDP1): qHTS in cells in presence of CPT. chicken DT40 Tdp1-/-;hTDP1 cells + 20 nM CPT, ATP luminescence, 48 h. Potency, µM (series often up to 46.2 µM), without a hit: at the highest dose activity change, negative = growth inhibition, actives largely listed as inhibitors. 420,000 compounds, 12% hits; also: potency is read from the fitted curve at half-maximal effect; nearly all actives have a fitted effect of over 55% in size
#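 Chicken DT40 Tdp1-/- cells complemented with human TDP1, 400 cells/well, exposed to compounds plus 20 nM camptothecin for at least 48 h at 37 C; viability read as ATP content by CellTiter-Glo luminescence.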
# * marks the source's active call; other numbers are inactive results; u = inconclusive; x = not tested or not shown; [ ] = another dose, or the depositor's remark. A selection: hits, their analogues and other compounds. The true share with any hit is near 19%. Unless noted, calls follow the shape of the dose curve; as a rule, active = well fitted curve in the direction sought with a large enough effect; inconclusive = small, poorly fitted or top-dose-only effect, or another doubt; inactive = no such curve, though single readings can be large; an effect the other way counts as inactive or inconclusive. Unless noted, % is scaled to controls: 0 for no effect and ±100 for the full control effect.
SMILES,IL-1B inflam inh,HT1080-NT tox,HT1080 IDH1KD tx,TDP1 cell noCPT,DT40 TDP1 CPT
c1ccc2c(-c3c[nH]c4ccccc34)c3ccccc3nc2c1,-18.5,u,u,16.4µM*,u
CC(/C=C/c1ccccc1F)=N\NC(=O)c1cccc(F)c1,-3.9,-19.3%,u,18.4µM*,u
O=c1cc(CSc2nnc(-c3cccs3)n2Cc2ccccc2)nc2sc3ccccc3n12,-51.1*,-19.3%,25.9µM*,3.66µM*,5.8µM*
CCCCN(C=O)c1c(CC)nc2c(OCC(=O)c3ccc(F)cc3)cccn12,0.1,6.0%,1.7%,u,u
CN(C(=O)c1cccc(NC(=O)Cc2ccc(NC(=O)C3CCCN(C(=O)c4ccccc4)C3)cc2)c1)C1CCCC1 (stereo unspecified),13.6,7.7%,7.2%,u,u
Fc1ccccc1CSc1ncnc2sc3c(c12)CCCC3,-0.4,3.0%,5.4%,u,-5.8%
O=C(N/C(=C/c1ccc(F)cc1)C(=O)N1CCCCC1)c1ccco1,8.3,16.6%,4.9%,12.2%,4.4%
Nc1cccc2cccnc12,x,x,x,5.62µM*,1.78µM*
COc1ccccc1NC(=O)CCN1CCC(C(N)=O)CC1,x,x,x,-5.9%,-17.9%
COc1cc(C(=O)OCC(=O)N2c3ccccc3NC(=O)C2(C)C)ccc1OCC(C)C,-81.0*,-2.4%,-14.0%,u,u
CCOC(=O)c1cc(C#N)c(Oc2ccccc2OC)nc1-c1ccccc1,-1.3,-17.3%,-18.0%,23.1µM*,u
O=C(NCCc1cn2ccccc2n1)C1CCCCC1,-3.5,15.1%,7.7%,7.5%,8.0%
O=C(Nc1cccc(-c2cccc(Cl)c2)c1)C1CCN(Cc2ccccn2)CC1,-73.9*,u,u,25.9µM*,u
CCn1c(C)cc(O)c(C(=O)Nc2cccc(Cl)c2)c1=O,0.0,-1.1%,0.0%,3.66µM*,u
Cc1ccc(S(=O)CCNC(=O)Cc2ccc(Cl)cc2)cc1 (stereo unspecified),-9.8,-2.2%,1.3%,-4.4%,-13.3%
O=C1c2cccc(OCc3ccc(F)cc3)c2CCN1Cc1ccc(F)cc1,-67.8*,-27.9%,u,11.6µM*,u
C=Cc1ccc(Cn2c(C)c(C(=O)NCc3ccc(C#N)cc3)sc2=O)cc1,u,-12.8%,-26.5%,16.4µM*,16.4µM*
O=C(O)c1cc(-c2c[nH]c3ccccc23)nc2ccc3ccccc3c12,18.3,-2.3%,14.9%,-1.8%,11.1%
Cc1cc(C)nc(NC(=O)c2ccc(Br)cc2)n1,0.7,5.5%,8.0%,5.3%,12.1%
Cc1cc(C)cc(NC(=O)CNC(c2ccccc2)c2ccccc2)c1,-6.3,-21.0%,-3.2%,10.3µM*,u
NNc1nc(-c2ccccc2)cc(-c2ccccc2)n1,u,-19.8%,u,u,16.4µM*
CC(C)(C)N1C(=O)c2ccccc2NC(=O)C1C(=O)NCCc1ccccc1F (stereo unspecified),18.5,20.4%,26.9%,u,u
Cc1cc(Br)ccc1-n1[nH]c(C)c(C=Nc2cccc3nsnc23)c1=O,42.8,-20.6%,u,u,-20.4%
CCc1cccc(NC(=O)c2ccc(Cn3c(=O)[nH]c4ccsc4c3=O)cc2)c1,5.1,-8.8%,-0.9%,-26.4%,-21.9%
CCc1ccc(Cn2c(CNS(=O)(=O)c3ccc(Cl)s3)nc3cccnc32)cc1,x,x,x,16.4µM*,16.4µM*
SMILES,IL-1B inflam inh,HT1080-NT tox,HT1080 IDH1KD tx,TDP1 cell noCPT,DT40 TDP1 CPT
Cc1ccc(C)c(CN2C(=O)c3ccccc3S(=O)(=O)c3ccc(C(=O)NCCc4ccc(Cl)cc4)cc32)c1,x,x,x,-12.0%,-8.6%
Cn1cnnc1SCc1ccc(C(=O)N=Nc2c(O)n(C)c3ccccc23)cc1,-54.6*,5.3%,16.8%,u,u
O=C(CSc1nc(O)c(Cc2ccccc2)c(=O)[nH]1)c1ccccc1,2.5,-22.9%,-8.6%,2.06µM*,u
COCCCNC(=O)CSc1c2c(nc3ccc(Cl)cc13)CCCC2,-155.5*,u,u,u,u
Cn1nc(-c2ccccc2)cc1NC(=O)c1ccc(Cl)cc1,-15.0,9.8%,3.1%,-17.7%,-29.8%
CCc1ccccc1NC(=O)Cn1c(=O)n(Cc2ccco2)c(=O)c2sc3ccccc3c21,x,x,x,-16.7%,-5.5%
CN1CCN(C(=S)c2cn(Cc3ccccc3)c3ccccc23)CC1,22.5,-17.9%,-18.6%,-24.9%,u
COc1ccc(CC(=O)Nc2ccccc2N2CCCC2)cc1,23.7,12.7%,11.5%,-13.3%,-29.6%
COCCCn1c(SCC(=O)NC2CCCC2)nnc1-c1ccncc1,-0.7,13.8%,21.4%,4.3%,18.0%
CCCCCCCCN1[C@@H](CC(C)=O)c2ccc(/C=C/C(C)=O)cc2S1(=O)=O,x,x,x,5.62µM*,3.98µM*
CC1CN(c2ccc([N+](=O)[O-])c(NCCOc3ccccc3)c2)CCN1 (stereo unspecified),-61.6*,14.6µM*,16.4µM*,u,u
O=C(NCCC1CCCCN1S(=O)(=O)c1ccccc1)C(=O)NCc1ccccc1 (stereo unspecified),-0.5,2.0%,-6.1%,u,u
COc1ccc(OC)c(NC(=O)C2(C)CCN2C(C)C)c1 (stereo unspecified),0.0,u,14.6%,-21.8%,-18.5%
COc1ccc(-c2cnc(C)o2)cc1S(=O)(=O)Nc1c(C)cc(C)cc1C,x,x,x,23.1µM*,16.4µM*
Cc1ccccc1NC(=O)C(Cc1ccccc1)n1cccc1 (stereo unspecified),-13.7,3.4%,0.6%,u,-15.6%
Cc1cc(=O)c2ccccc2n1CC(=O)NCc1ccccc1,12.1,0.7%,-0.4%,u,18.4µM*
Cc1ccc(-n2c(=O)c3ccc(C(=O)NCc4ccco4)cc3n(Cc3ccc(Cl)cc3)c2=O)cc1,x,x,x,6.51µM*,18.4µM*
COc1cccc(NC(=S)N(CCCN2CCOCC2)Cc2cn(C)c3ccccc23)c1,-13.1,-26.3%,-24.8%,14.6µM*,9.2µM*
Cc1cc(O)c2c(c1O)C(=O)C(O)=C(O)C2=O,x,x,x,-20.4%[9.04 µM],7.7%[9.04 µM]
Cc1cc(C)c2oc(=O)cc(CN3CCN(Cc4ccccc4)CC3)c2c1,5.1,2.6%,0.0%,u,18.4µM*
CNC(=S)N1CCN(c2nc(-c3ccc(F)cc3)cs2)CC1,-14.8,-8.6%,-9.5%,u,u
